# Results taken from PubChem BioAssay AID588342 (National Center for Advancing Translational Sciences (NCATS), 2011).
# Out of some 360,000 compounds screened, about 25,000 (6.9%) were called active. Another 9% or so got no clear call; they are omitted. What follows is part of a selection rich in actives, with near analogues and random picks from the rest. Values without a mark were called inactive. The call rests on the fitted dose curve; in most records, active means well fitted inhibition curve with a large enough effect; inconclusive means small, poorly fitted or top-dose-only effect; inactive means flat fitted curve, though single readings scatter.
# Target: Luciferin 4-monooxygenase (Photinus pyralis) (UniProt P08659)
# Test: qHTS profiling assay for firefly luciferase inhibitor/activator using purifed enzyme and Km concentrations of substrates (counterscreen for miR-21 project); further: nearly all actives have a fitted effect of over 55% in size;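 on activity change, negative = inhibition: plate controls were vehicle for no effect and reference inhibitor for full effect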
# Settings: purified FLuc, luminescence inhibition; series mostly up to 57.5 µM; activity change, negative = inhibition: at the top concentration
# Excerpt: MLPCN Grant: 1 R21 NS059478-01 (miR-21 grant) Assay Provider: NCGC NCGC Assay Overview: Firefly (Photinus pyralis) luciferase is one of the most commonly used transcriptional reporters for a number of reasons. It is considered one of the more dynamically responsive reporters -that is, responsive to changes in reporter transcription - as it requires no post-translational modifications and is enzymatically active directly after protein synthesis (Wood, 1998). Additionally, the half-life of the luciferase protein is short relative to other reporter-gene products (Wood, 1995). Whereas reporters with long half-lives potentially allow for increased signal due to accumulation of reporter-gene product, once accumulated in the cell, dynamic changes in reporter-gene expression may be difficult to detect(Fan and Wood, 2007; Almond et al., 2004). It has been shown that wild-type P. pyralis luciferase has a half-life of approximately […] hours in mammalian cells (Thompson et al., 1991). Firefly luciferase reporter-gene assays are also generally considered one of the most sensitive assay types (Wood, 1995; Wood, 1998). Although light produced in a bioluminescence reaction is of lower intensity than that produced during fluorescence emission, this is offset by little to no background light inherent to luminescent assays. Thus the luciferase reporter can be expressed at much lower levels than fluorescent proteins while still providing robust signal. # However, it was initially observed, in 1991, by Thompson et al., that compounds that resemble the substrates of firefly luciferase (FLuc) can act as competitive inhibitors of the enzyme, and that these compounds, upon interaction with luciferase in the cell, can actually stabilize the protein and increase its half-life. Accumulated intracellular FLuc protein can be measured as an increase in luminescence signal, upon addition of detection reagents (which contain high concentrations of FLuc substrates) commonly used in high-throughput screening. In cell-based reporter gene assays that use FLuc as the reporter gene to quantitate the potential influence of a given compound against the target biology, this apparent increase in luminescence can mistakenly be interpreted as identification of a compound that is active against the target of interest. This is the case for the miR-21 FLuc reporter gene assay used to identify inhibitors of the miR-21 pathway (PubChem AID 2289) - compounds of interest will inhibit miR-21 biogenesis/expression or activity, and are identified by causing an increase in luminescence, due to increased FLuc translation. However, FLuc inhibitory compounds that stabilize the FLuc protein will give an identical read-out, making it difficult to distinguish compounds that are active against the target from those active against FLuc. Previous profiling work to determine the prevalence of compounds that affect FLuc enzymatic activity (PubChem AID 411) identified that ~3% of the MLSMR library (then at ~72K) inhibited FLuc. […] Since the MLSMR had grown to ~350K compounds, and since it was expected that a significant percentage of compounds found active in the miR-21 FLuc assay would be FLuc inhibitors, the library was screened for activity against FLuc using a biochemical assay of purified FLuc and KM concentrations of FLuc substrates (D-luciferin and ATP).
# NCGC Assay Protocol Summary: Reagents: 50mM Tris acetate, pH 7.5; 10mM Mg acetate; 10uM D-luciferin (Sigma #L9504); 10uM ATP; 0.01% Tween-20; 0.05% BSA; 10nM P. pyralis luciferase (Sigma #L9506) Control compounds used were two known firefly luciferase inhibitors (compounds (2) and (5) in Auld et al., 2010), and DMSO. […]
# Sequence of Luciferin 4-monooxygenase (Photinus pyralis) (P08659 whole entry, looked up): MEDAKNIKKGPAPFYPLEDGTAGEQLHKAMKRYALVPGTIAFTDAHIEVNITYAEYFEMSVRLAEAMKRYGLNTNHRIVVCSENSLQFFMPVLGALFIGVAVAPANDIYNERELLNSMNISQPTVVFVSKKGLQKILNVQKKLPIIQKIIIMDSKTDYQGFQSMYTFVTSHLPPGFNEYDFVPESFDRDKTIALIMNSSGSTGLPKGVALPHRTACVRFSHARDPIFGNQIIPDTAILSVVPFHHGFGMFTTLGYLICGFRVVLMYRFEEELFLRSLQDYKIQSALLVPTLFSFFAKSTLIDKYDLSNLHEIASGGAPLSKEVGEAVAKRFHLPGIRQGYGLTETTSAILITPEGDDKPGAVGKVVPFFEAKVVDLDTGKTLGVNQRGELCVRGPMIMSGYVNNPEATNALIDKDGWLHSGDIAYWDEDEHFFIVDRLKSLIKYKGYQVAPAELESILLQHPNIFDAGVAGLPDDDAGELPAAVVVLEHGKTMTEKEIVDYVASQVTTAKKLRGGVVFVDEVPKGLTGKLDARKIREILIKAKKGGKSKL
SMILES,"activity change, negative = inhibition",Potency
Cc1ccc(C(=O)NC(=S)Nc2ccccc2C)cc1,,19 µM (active)
COc1ccc([N+](=O)[O-])cc1NC(=O)CCc1ccccc1,-4.23%,
O=C(Nc1ccccc1C(=O)O)c1ccc(N2C(=O)C3CC=CCC3C2=O)cc1 (configuration not stated),,4.78 µM (active)
Cc1cccc(NC(=O)COc2ccccc2C)n1,,13.5 µM (active)
CCOCCCNC(=O)C(NC(=O)c1ccccc1O)c1ccccc1 (configuration not stated),-1.29%,
CC(C)c1csc(CN2CCC(CO)(Cc3ccccc3)CC2)n1,,6.75 µM (active)
Cn1nc(-c2ccccc2)c(-c2nc(-c3ccc(Cl)cc3)no2)c1Cl,-2.68%,
Cc1nn(C(=O)c2ccoc2C)c(N)c1-c1ccccc1,,10.7 µM (active)
O=C(Nc1cccnc1)c1cc([N+](=O)[O-])ccc1Cl,-0.936%,
COCCCNC(=O)CNC(=O)c1nn(-c2ccc(OC)cc2)c(=O)c2ccccc12,-0.501%,
CCOc1ccc(NC(=O)CC2C(=O)N(c3cccc(OC)c3)C(=O)N2C2CCCCC2)cc1 (configuration not stated),-4.52%,
CS(=O)(=O)c1ccc(-c2nnc(NC(=O)c3ccc4c(c3)OCCO4)o2)cc1,-2.9%,
Cc1cccc(NC(=O)c2cccc(S(=O)(=O)N3CCCC3)c2)n1,-5.53%,
CCOC(=O)c1nnn(CC(=O)NC(=O)Nc2ccccc2F)c1C(=O)OCC,-6.37%,
COC(=O)Cn1cc(/C=C/[N+](=O)[O-])c2ccccc21,-8.37%,
COc1ccc(C(=O)CCC(=O)Nc2cccnc2)c(OC)c1,-7.14%,
CCN(CC)C(=O)c1sc2nc(-c3ccccc3)ccc2c1N,,5.36 µM (active)
Cc1cc(F)ccc1S(=O)(=O)Nc1ccc(C(=O)N(C)Cc2ccco2)cc1,-0.606%,
CCc1ccc(Nc2nn3c(=O)c4cc5c(cc4nc3s2)OCO5)cc1,-6.84%,
O=C(CSc1ncc(CO)n1Cc1ccc(Cl)cc1)NCc1ccc(F)cc1,-7.26%,
COc1ccc(S(=O)(=O)N2CCSCC2)cc1,2.73%,
O=C(O)c1cccc(N=NN2CCCCCC2)c1,,6.75 µM (active)
CN(C(=O)c1ccc2c(c1)N(Cc1cccc(Cl)c1)C(=O)c1ccccc1S2=O)C1CCCCC1 (configuration not stated),-10.7%,
COc1ccc(OC)c(NC(=O)CSC2=Nc3ccccc3C3=NC(CC(=O)NCCc4ccccc4)C(=O)N23)c1 (configuration not stated),-9.66%,
Cc1sc2nc(CC(N)=O)[nH]c(=O)c2c1-c1ccccc1,2.11%,
COc1cccc2c1cc1c(=O)n(CC(=O)N3CCN(c4cccc(Cl)c4)CC3)nc(C)n12,2.9%,

SMILES,"activity change, negative = inhibition",Potency
COc1ccc(-n2ccn(CC(=O)Nc3ccc(C)c(C)c3)c(=O)c2=O)cc1OC,-7.6%,
O=C(CNc1ccccc1N1CCCC1=O)Nc1cc(Cl)ccc1-n1cncn1,4.94%,
CC(C(=O)NC1CCCC1)N1CCN(S(=O)(=O)c2ccccc2Cl)CC1 (configuration not stated),-0.449%,
COc1ccc(NC(=S)N2CCc3cc(OC)c(OC)cc3C2)cc1,-3.32%,
O=C(COc1ccc(Br)cc1F)NC1CCN(Cc2ccccc2)CC1,0.0424%,
O=C1OC2(CCCCC2)CC2=C1C1O[C@](c3ccsc3)(Cc3ccccc31)O2,-0.717% [at 11.5 µM],
Cc1noc(C)c1CCC(=O)N1CCCC(CO)(Cc2ccccc2)C1 (configuration not stated),,19 µM (active)
CCc1cc2c(=O)c(-c3ccon3)c(N)oc2cc1OC,,2.39 µM (active)
O=c1ccc2cc(S(=O)(=O)N3CCN(c4ccccc4)CC3)ccc2o1,-0.908%,
CC(CO)NCC12CC3CC(CC(C3)C1)C2 (configuration not stated),0.574%,
CCNC(=O)CC1C(=O)N(c2ccc(F)cc2)C(=O)N1CCc1sccc1C (configuration not stated),-2.04%,
Cc1ccsc1/C=N/n1c(=S)[nH]nc(C)c1=O,3.07%,
CCN(C(=O)COC(=O)c1sccc1C)c1c(N)n(Cc2ccccc2)c(=O)[nH]c1=O,0.789%,
CC(C)=C(NC(=O)c1ccccc1)C(=O)N/N=C(\C)c1ccccc1O,4.12%,
CCO[C@H]1OC(C(=O)Nc2ccccc2)=C[C@@H](C2CC2)[C@@H]1CCCO,-2.36%,
CCN(CC)CCNC(=O)c1cc2c(=O)oc3ccc(C)cc3c2s1,3.49%,
CC(C)c1ccc(NC(=O)Cn2ncc3ccccc32)cc1,,10.7 µM (active)
CCCc1nnc(NC(=O)CCC(=O)NC2CC2)s1,0.134%,
Cc1cc(/C=C(/C#N)C(=O)Nc2ccc(Cl)cc2)c(C)n1-c1cccnc1,-4.13%,
O=C(O)C1=NN(c2c(F)c(F)cc(F)c2F)C(=O)CC1,-0.487%,
CCOc1ccccc1NC(=O)Cn1ncc2ccc([N+](=O)[O-])cc21,-1.68%,
CCOC(=O)c1[nH]c(C)c(CCC(=O)NCc2ccccc2C)c1C,-6.99%,
Cc1cc(=O)n2[nH]c(-c3sccc3-n3c(C)ccc3C)cc2n1,-15.7%,
CCOc1ccc(NC(=O)c2ncoc2-c2ccco2)cc1,,7.57 µM (active)
Cc1ccc(Cc2nc3ccccc3nc2SCC(=O)Nc2cccc(C(F)(F)F)c2)cc1,1.52%,
O=C(/C=C/c1cccs1)c1cc(Cl)ccc1OC(=O)N1CCOCC1,-0.486%,

SMILES,"activity change, negative = inhibition",Potency
Cc1cc(-n2nc(C)cc2C)n2nc(C)c(-c3ccccc3)c2n1,5.57%,
Cc1cc(C)n2nc(C(=O)OCC(=O)N(C)CC(=O)Nc3ccc(F)cc3)nc2n1,4.22%,
O=C(NC1CCCC1)C(NS(=O)(=O)c1ccc(Br)s1)c1ccccc1 (configuration not stated),-0.902%,
CCOc1c(Br)cc(/C=C2\C(=O)N(CCC#N)N=C2C)cc1OC,-14.2%,
COc1cc(CN(CC2CCCO2)C(=O)c2ccccc2F)cc(OC)c1OC (configuration not stated),-0.254%,
CCCC(=O)NC(=S)Nc1ccc(CN2CCOCC2)cc1,0.646%,
CC1(c2ccc(Cl)cc2)NC(=O)N(CC(=O)c2ccc3c(c2)OCO3)C1=O (configuration not stated),-20.5%,
O=C(Nc1n[nH]c(C(F)(F)F)n1)c1cccs1,2.94%,
C/C(=N\Nc1nc(Nc2ccccc2)nc(N2CCOCC2)n1)c1cccs1,,19 µM (active)
COCCn1c(C)cc(C(=O)CSc2ncnc3sc4c(c23)CCC4)c1C,8.69% [at 2.3 µM],
COc1ccc(NC(=O)CC2COc3ccccc3O2)c(OC)c1 (configuration not stated),-1.63%,
COc1cc(C)c(C)cc1S(=O)(=O)N1CCCc2ccccc21,5.54%,
O=C(Nc1ccccc1)N1CCC(C(=O)N2CCN(Cc3ccccc3)CC2)CC1,-1.44%,
Cc1ccc2nc(-c3ccc(Br)cc3)cn2c1,,0.0849 µM (active)
O=C(NCC(=O)N1CCN(c2ccccc2O)CC1)c1ccc2ccccc2c1,-17.3%,
COc1ccc(-c2nnc(SCc3cccnc3)o2)cc1,,21.3 µM (active)
Cc1ccc(F)cc1NC(=O)CSCc1c(C)noc1C,3.3%,
CN(C(=O)c1cccc(OC2CCN(S(=O)(=O)N(C)C)CC2)c1)C1CCOC1 (configuration not stated),-17%,
CN(C(=O)CSc1nc2ccc(NC(=O)COc3ccccc3)cc2s1)c1ccccc1,-14.5%,
CCc1cc(C(N)=O)c(NC(=O)c2ccc(OC)cc2)s1,,6.01 µM (active)
Cc1ccsc1C(=O)OCC(=O)c1cc2ccccc2o1,,5.36 µM (active)
O=C(CCCN1C(=O)c2ccccc2C1=O)Oc1ccc(Cl)cc1,-5.24%,
CCN(C(=O)COc1cccnc1[N+](=O)[O-])C1CCS(=O)(=O)C1 (configuration not stated),5.49%,
Cc1cc(C)nc(NS(=O)(=O)c2ccc(N/C=C\C(=O)c3cccs3)cc2)n1,-7.27%,
CCOC(=O)c1cnc2c(C)cc(Cl)cc2c1NCCc1ccc(OC)c(OC)c1,-8.82%,
O=C1CSC2(C(=O)N(Cc3ccccc3)c3ccccc32)N1c1cccc(F)c1 (configuration not stated),-3.19%,

SMILES,"activity change, negative = inhibition",Potency
O=C(Nc1ccc2oc(-c3ccc4ccccc4c3)nc2c1)c1cccs1,,5.36 µM (active)
COc1ccccc1CNC(=O)COC(=O)CNS(=O)(=O)c1ccc(NC(C)=O)cc1,-0.864%,
CC(=O)Nc1ccc(NC(=O)CCN2C(=O)C3CC=CCC3C2=O)cc1 (configuration not stated),4.45%,
Cn1c(-c2ccc(F)cc2)cc2onc(-c3ccccc3Cl)c2c1=O,,2.13 µM (active)
Cc1ccccc1OCC(=O)Nc1nnc(S(=O)(=O)N2CCCC2)s1,-9.21%,
CC[N+]1(CC)CC2=Cc3ccccc3CC2C1 (configuration not stated),-0.581%,
CC(=O)Nc1ccc(C(=O)/C=C/c2ccc[nH]2)cc1,,8.49 µM (active)
Cc1cccc(C(=O)NNC(=O)CSc2nnc(C(C)C)n2C)c1,0.258%,
COC(=O)c1nc(NC(=O)c2ccc(F)cc2)n[nH]1,-14.8%,
Cc1cc(-c2ccc(C)c(S(=O)(=O)N3c4ccccc4CC3C)c2)on1 (configuration not stated),3.15%,
CCOc1ncccc1C(=O)OCC(=O)N1c2ccccc2CC1C (configuration not stated),4.23%,
CC1CCN(C(=O)COC(=O)c2cc(=O)[nH]c3ccccc23)CC1,,10.7 µM (active)
COc1ccccc1C(=O)NC(=O)COC(=O)c1ccco1,12.2%,
CC1(C)Cc2ccccc2/C(=C/C(=O)c2ccccc2)N1,-0.311%,
NC(=O)Cc1nc2scc(-c3ccc(Cl)cc3)c2c(=O)[nH]1,0.326%,
CCOC(=O)c1cc2c(=O)n3ccccc3nc2n(CCCOC)c1=NC(=O)C(C)(C)Oc1ccc(Cl)cc1,2.07%,
Cc1nn2c(=O)cc(COC(=O)c3ccccc3NC(=O)COc3ccccc3C)nc2s1,-6.91%,
COc1cc(OC)c(NC(=O)Cc2ccc(-n3c(C)nc4cccnc43)cc2)cc1Cl,-14.7%,
O=C(CN1CCCSc2ccccc21)N1CCN(S(=O)(=O)c2cccc(F)c2)CC1,-1.34%,
COc1cccc2cc(C(=O)N(C)C)c(=O)oc12,4.57%,
CCc1nnc(SCc2nc(-c3cccc(C)c3)oc2C)c2cc3sc(C)cc3n12,-0.968%,
Cc1c(/C=N\NC(=O)c2cc3ccccc3o2)c2ccccc2n1C,,9.53 µM (active)
CC(C)C(=O)Nc1nnc(Sc2ccc(N(C)C)cc2)s1,0.449%,
CCCOc1ccc(NC(=O)C2CCCNC2=O)cc1 (configuration not stated),3.63% [at 2.3 µM],
